From PubChem
In the library only some 4.8% were active in any assay of this set; here they are far more common.
Mot1-301 SUMO – inhibitors of SUMOylation pathway: yeast Mot1-301 growth rescue; S. cerevisiae Mot1-301 growth rescue, ATP luminescence, 38.5C; percent above DMSO median, 100 means doubled; growth rescue, % at 18.8 µM; actives 1% (n = 320,000);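 active means every valid replicate shows activation above 250% relative to neutral control wells; inactive means the rest, any valid replicate at or below 250%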;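 further: OY570 slx delta 5 strain wells were the positive control but not used for scaling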
ALR inh – inhibitors of human sulfhydryl oxidase ALR; P55789; purified ALR, DTT oxidation, H2O2 HRP-luminol luminescence; inhibition, % (no concentration beside the values); actives 3.8% (n = 290,000);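 active means mean replicate inhibition above about 79%, with every replicate also reaching it, limit read from the data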
Target sequence (P55789 whole entry, looked up): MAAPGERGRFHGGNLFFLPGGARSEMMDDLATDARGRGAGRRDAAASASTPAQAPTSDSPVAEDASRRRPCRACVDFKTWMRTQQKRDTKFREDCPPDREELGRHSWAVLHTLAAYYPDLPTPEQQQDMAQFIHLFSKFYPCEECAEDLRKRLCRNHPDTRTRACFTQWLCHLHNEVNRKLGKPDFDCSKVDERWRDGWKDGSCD
AI-2 QS modul – Vibrio harveyi AI-2 quorum sensing modulation; actives 0.4% (n = 300,000); activity change, % at 7.5 µM; Vibrio harveyi JMH597 AI-2 luminescence/OD600 ratio, 9 h; active compounds read low; strain lacks LuxN and CqsS sensors; 0 = neutral-control median; in the data active means activity change below about -75%, passing the limit was not always enough;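 further: luminescence divided by OD600 gain over 9 h not by final OD600 alone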
HIF act – HIF pathway transcriptional activation; actives 0.32% (n = 300,000); AID 1910; U2OS HRE-luciferase reporter, luminescence; normalized: DMSO 0%, desferrioxamine 100%; activation, % at 7.5 µM (by protocol);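 active means mean activation of at least 10% of the iron chelator positive control signal, with at least half of replicates also reaching 10%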
Mot1 SUMO dose – yeast SUMO pathway inhibition in dose response | shares compounds with Mot1-301 SUMO | S. cerevisiae Mot1-301 galactose growth, ATP luminescence, 24 h; -100 = growth of slx-deleted rescue strain | growth activity, percent, % at 42 µM | 2,300 tested, under 10 active;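 active means Signal drops as the depositor expects, and the fitted half-maximal dose is no more than ten times the top valid tested dose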;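 further: more negative values mean stronger growth rescue toward the control strain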
Starred values were filed as active, the others as inactive; / = no result given; + = active, no number.

SMILES	Mot1-301 SUMO	ALR inh	AI-2 QS modul	HIF act	Mot1 SUMO dose
CCOC(=O)C1C(c2ccc(C)o2)NC(=O)NC1(O)C(F)(F)F (configuration not stated)	459*	-1	13	0	1
Cc1cc(C)cc(OCC(=O)NCCc2nc3ccccc3[nH]2)c1	-1	-7	6	0	/
O=C(CN1CCN(Cc2ccccc2)CC1)Nc1ccc(N2CCOCC2)cc1	13	23	19	0	/
Cc1cc([N+](=O)[O-])nn1CC(=O)NNC(=S)Nc1ccc([N+](=O)[O-])cc1	672*	74	1	0	0
Cc1ccccc1CCN(C(=O)c1csnn1)C(C(=O)NC1CCCC1)c1ccncc1 (configuration not stated)	2	5	2	1	/
CC(=O)c1ccc(Nc2c([N+](=O)[O-])ccc3nonc23)cc1	10	-32	10	-1	/
COc1ccccc1NC(=S)N(Cc1ccccc1)Cc1cccs1	+	-4	36	1	0
CN(C)C(=O)CN1C(=O)c2cccc3cccc1c23	+	-12	23	-34	0
CCC1C(=O)N=C(SCC(=O)NC2CCCCC2)NC1=O (configuration not stated)	172	57	4	0	/
O=C(Nc1ccc(F)cc1)c1ccc(CSc2ccccc2)o1	+	-25	12	1	0
COC(=O)Nc1ccc(S(=O)(=O)N2CCCC(C(=O)NC3CCS(=O)(=O)C3)C2)cc1 (configuration not stated)	387*	/	28	-1	0
